From PubChem BioAssay (NCATS)
Inconclusive results are not listed. Where a call stands in place of a potency, no number is given. Active and inactive are the calls of the source. The call rests on the fitted dose curve; tested in HEK293 reporter line.

test: qHTS for Inhibitors of the Functional Ribonucleoprotein Complex (vRNP) of Lassa (LASV) Arenavirus: LASV Primary Screen - GLuc reporter signal (AID 1347082); conditions: LASV minigenome vRNP, Gaussia luciferase reporter; series mostly up to 57.5 µM; further: nearly all actives have a fitted effect of over 60% in size
Potency means the concentration at half of the fitted maximal effect.

Structure (SMILES)	Potency
COc1cc2c(cc1OC)C(=O)CC2	inactive
CC(C)(N)C(=O)N[C@H](COCc1ccccc1)C(=O)N1CCC2(CC1)CN(S(C)(=O)=O)c1ccccc12	inactive
CC(C)(C)c1nnc(NS(=O)(=O)c2ccccc2)s1	inactive
CCN(CC)CCNC(=O)c1ccc(NC(C)=O)cc1	inactive
CC[C@@H](C)[C@H](NC(=O)[C@H](CC1CCCCC1)NC(=O)c1ccno1)C(=O)N1CCC2(CCc3ccccc32)CC1	inactive
CCC[C@H](NC(=O)C(C#N)=Cc1cccc(Br)n1)c1ccccc1	inactive
CC(C)(C)c1cnc(CSc2cnc(NC(=O)C3CCNCC3)s2)o1	6.11 µM (active)
COc1c(N2CCNC(C)C2)c(F)cc2c(=O)c(C(=O)O)cn(C3CC3)c12 (centres undefined)	inactive
COc1cc(Oc2ccnc3cc(OC)c(OC)cc23)ccc1NC(=O)NC(C)c1nccs1 (centres undefined)	inactive
CC(C)(C(=O)NCC(F)(F)C(F)(F)F)C(=O)N[C@@H]1C(=O)Nc2ccccc2-c2ccccc21	24.3 µM (active)
CCOC(=O)[C@@H](N)CCC(=O)N[C@@H](CSCc1ccccc1)C(=O)N[C@@H](C(=O)OCC)c1ccccc1	inactive
O=C(O)c1ccc2c(c1)nc(Nc1cccc(Cl)c1)c1ccncc12	inactive
CCOC(=O)c1c(C)n(C)c2ccc(O)cc12	inactive
CC1=C(/C=C/C(C)=C/C=C/C(C)=C/C(=O)O)C(C)(C)CCC1	inactive
O=C(Oc1ccccc1)c1cccc(C(=O)Oc2ccccc2)c1	inactive
CS(=O)(=O)c1cccc(CNc2nc(Nc3ccc4c(c3)CCC(=O)N4)ncc2C(F)(F)F)c1	inactive
COc1cccc2c1CCCC2CCCN1CCN(C2CCCCC2)CC1 (centres undefined)	inactive
N[C@H]1C(O)O[C@H](CO)[C@@H](O)[C@@H]1O (some centres undefined)	inactive
COCC(=O)NCC=Cc1ccc2ncnc(Nc3ccc(Oc4ccc(C)nc4)c(C)c3)c2c1	43.2 µM (active)
CN(C)c1ccc(C2Nc3ccc4ccccc4c3C3=C2C(=O)CC(C)(C)C3)cc1Br (centres undefined)	inactive

Structure (SMILES)	Potency
O=C(O)c1ccc2cc(-c3ccc(O)c(C45CC6CC(CC(C6)C4)C5)c3)ccc2c1	inactive
CCC(=O)N[C@H]1CC[C@H](C(=O)N(C)c2ccc(-c3nc4ccccc4o3)cc2)C1	9.68 µM (active)
N#CC[C@H](C1CCCC1)n1cc(-c2ncnc3[nH]ccc23)cn1	inactive
NC(=O)C1CCCc2c1[nH]c1ccc(Cl)cc21 (centres undefined)	inactive
Oc1cccc(-c2nc(N3CCOCC3)c3oc4ncccc4c3n2)c1	0.993 µM (active)
O=C(O)[C@@H](c1ccc(OCc2ccc3ccccc3n2)cc1)C1CCCC1	inactive
Cc1ccc(NC(=O)c2ccc(CN3CCN(C)CC3)cc2)cc1Nc1nc(-c2cccnc2)cs1	inactive
OC[C@H]1O[C@@H](n2cnc3c2NC=NC[C@@H]3O)C[C@H]1O	inactive
O=C1[C@H](Cc2ccc(O)cc2)N2C(=O)CCN(C(=O)NCc3ccccc3)[C@H]2CN1Cc1cccc2ccccc12	19.3 µM (active)
C[C@@H]1CN(CC(=O)Nc2ccc3c(c2)Cc2cccc(-c4cc(=O)cc(N5CCOCC5)o4)c2S3)C[C@H](C)O1	inactive
Oc1c(I)cc(I)c2cccnc12	inactive
O=C(NO)c1ccccc1	inactive
CS(=O)(=O)Nc1ccc([N+](=O)[O-])cc1Oc1ccccc1	inactive
C=CC(=O)Nc1cccc(Oc2nc(Nc3ccc(N4CCN(C)CC4)cc3OC)ncc2Cl)c1	inactive
CCc1cc(Nc2nccc(-c3c(-c4ccc(OC)c(C(=O)Nc5c(F)cccc5F)c4)nc4ccccn34)n2)c(OC)cc1N1CCC(N2CCN(S(C)(=O)=O)CC2)CC1	inactive
C1=CCOCc2cc(ccc2OCCN2CCCC2)Nc2nccc(n2)-c2cccc(c2)OCC1	12.2 µM (active)
COc1ccc(C2=N[C@H](c3ccc(Cl)cc3)[C@H](c3ccc(Cl)cc3)N2C(=O)N2CCNC(=O)C2)c(OC(C)C)c1	inactive
O=c1cc(-c2ccccc2)oc2ccccc12	inactive
Cc1c(C(=O)Nc2ccc(N3C[C@@H](C)O[C@@H](C)C3)nc2)cccc1-c1ccc(OC(F)(F)F)cc1	inactive
